From PubChem BioAssay (NCATS)
Results filed as inconclusive are left out. Activity calls are given as the source filed them. Calls follow the shape of the dose curve; as a rule, active = well fitted inhibition curve with a large enough effect; inconclusive = small, poorly fitted or top-dose-only effect; inactive = flat fitted curve, though single readings scatter.

Columns and labels:
Test in all cases: qHTS profiling for inhibitors of Plasmodium falciparum proliferation (AID 504749); also: nearly all actives have a fitted effect of over 60% in size
Conditions in all cases: P. falciparum in erythrocytes, SYBR Green DNA, 72 h; series mostly up to 28.7 µM
CP265 = test system: CP265
How it was run: (§1)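 Each compound contacts P. falciparum-infected red blood cells for 72 h at 37 C; lysis buffer (Tris, EDTA, saponin, Triton X, SYBR Green I) is added and fluorescence measured next morning; values normalized to controls.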

CP266 = test system: CP266
How it was run: as §1

CP268 = test system: CP268
How it was run: as §1

CP269 = test system: CP269
How it was run: as §1

CP286 = test system: CP286
How it was run: as §1

CP291 = test system: CP291
How it was run: as §1

CP297 = test system: CP297
How it was run: as §1

CP305 = test system: CP305
How it was run: as §1

CP315 = test system: CP315
How it was run: as §1

CP325 = test system: CP325
How it was run: as §1

Measured: Potency
Potency is read from the fitted curve at half-maximal effect.

CC1(C)CCC(C)(C)c2cc(NC(=O)c3ccc(C(=O)O)cc3)ccc21
inactive: all assays above

COC1=C(OC)C(=O)C(CCCCCCCCCCO)=C(C)C1=O
inactive: all assays above

CCOC(=O)c1c(C)n(C)c2ccc(O)cc12
inactive: all assays above

O=C(O)CCNC(=O)c1ccc(N=Nc2ccc(O)c(C(=O)O)c2)cc1
inactive: all assays above

Nc1cccc2c1CN(C1CCC(=O)NC1=O)C2=O (configuration not stated)
inactive: all assays above

COc1cc(OC)c(C(=O)CCCN2CCCC2)c(OC)c1
inactive: all assays above

CCN(CC)CCOc1ccc(Cc2ccccc2)cc1
inactive: all assays above

Cc1ccc(C)c(OCCCC(C)(C)C(=O)O)c1
inactive: all assays above

CCCCN(CCCC)CCC(O)c1cc2c(Cl)cc(Cl)cc2c2cc(C(F)(F)F)ccc12 (configuration not stated)
active: CP265 31.6 nM | CP266 90.7 nM | CP268 51 nM | CP269 16.1 nM | CP286 8.9 nM | CP291 28.7 nM | CP297 18.1 nM | CP305 36.1 nM | CP315 51 nM | CP325 28.7 nM

O=C(NC(Cc1cc(=O)[nH]c2ccccc12)C(=O)O)c1ccc(Cl)cc1 (configuration not stated)
inactive: all assays above

CN(C)c1ccc2nc3ccc(=[N+](C)C)cc-3sc2c1
active: CP265 89.1 nM | CP266 75.7 nM | CP268 37.9 nM | CP269 84.9 nM | CP286 12.6 nM | CP291 53.6 nM | CP297 67.5 nM | CP305 21.3 nM | CP315 151 nM | CP325 47.8 nM

Nc1ccn([C@@H]2O[C@H](CO)[C@@H](O)C2O)c(=O)n1 (some centres not stated)
inactive: all assays above

N[C@@H](Cc1cc(I)c(Oc2cc(I)c(O)c(I)c2)c(I)c1)C(=O)O
inactive: all assays above

CC(S)C(=O)NCC(=O)O (configuration not stated)
inactive: all assays above

Nc1ccc(S(N)(=O)=O)cc1
inactive: all assays above

CCOc1cc(CC(=O)N[C@@H](CC(C)C)c2ccccc2N2CCCCC2)ccc1C(=O)O
inactive: all assays above

N=C(N=C(N)N)N1CCOCC1
inactive: all assays above

O=C(O)c1cccnc1Nc1cccc(C(F)(F)F)c1
inactive: all assays above

Cc1cc2c(s1)Nc1ccccc1N=C2N1CCN(C)CC1
inactive: all assays above

CCC1=C(C)CN(C(=O)NCCc2ccc(S(=O)(=O)NC(=O)NC3CCC(C)CC3)cc2)C1=O (configuration not stated)
inactive: all assays above

Cc1c(OCC(F)(F)F)ccnc1CS(=O)c1nc2ccccc2[nH]1 (configuration not stated)
inactive: all assays above

O=c1oc2cc(O)ccc2s1
inactive: all assays above

C[C@]12CCC(=O)C=C1CC[C@@H]1[C@H]2[C@@H](O)C[C@@]2(C)[C@H]1CC[C@]2(O)C(=O)CO
inactive: all assays above

Cn1c(NCCN(CCO)CCCc2ccc([N+](=O)[O-])cc2)cc(=O)n(C)c1=O
inactive: all assays above

Nc1cc(C(Cl)=C(Cl)Cl)c(S(N)(=O)=O)cc1S(N)(=O)=O
inactive: all assays above

CCC(C)(Oc1ccc(C2(c3ccc(OC(C)(CC)C(=O)O)cc3)CCCCC2)cc1)C(=O)O (configuration not stated)
inactive: all assays above

CNC[C@H](O)c1ccc(O)c(O)c1
inactive: all assays above

C[Se]CCC(N)C(=O)O (configuration not stated)
not listed: CP297
inactive: all other assays above

CCCc1cc(=O)[nH]c(=S)[nH]1
inactive: all assays above

CCCCCCCCCCCCCCCCCCCCCCO
not listed: CP291
inactive: all other assays above

CC(C)(S)[C@@H](N)C(=O)O
inactive: all assays above

COC(=O)C1=C(C)NC(C)=C(C(=O)OCCCN2CCC(c3ccccc3)(c3ccccc3)CC2)C1c1cccc([N+](=O)[O-])c1 (configuration not stated)
active: CP265 7940 nM | CP266 9530 nM | CP268 9530 nM | CP269 4780 nM | CP286 2820 nM | CP291 6750 nM | CP297 4780 nM | CP305 7570 nM | CP315 9530 nM | CP325 6010 nM

CS(=O)(=O)OCCCCOS(C)(=O)=O
inactive: all assays above

CN1C(C(=O)Nc2ccccn2)=C(O)c2sccc2S1(=O)=O
inactive: all assays above

Cc1ncc([N+](=O)[O-])n1CC(C)O (configuration not stated)
not listed: CP297
inactive: all other assays above
